The values below come from PubChem BioAssay.

Unmarked numbers belong to inactive results.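 How the source made its calls, unless noted: active means mean inhibition above 46.68%, the untreated control wells mean plus 3 SD; inactive means the rest.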

For experiment [1], the target named is Nuclear receptor coactivator 1 (Homo sapiens) (UniProt Q15788). Kind of experiment: SRC1 coactivator transcriptional activity inhibitors, confirmation, cell-based, luminescence, quadruplicate (AID 588820).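 Further: 0% = DMSO wells and 100% = gossypol 36 µM treated wells.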 The following applies: HEK293 GAL4-SRC1 luciferase reporter, at 3.6 µM, stronger effect = higher value.
Nuclear receptor coactivator 1 (Homo sapiens), sequence (Q15788 whole entry, looked up, the tested form may be a part): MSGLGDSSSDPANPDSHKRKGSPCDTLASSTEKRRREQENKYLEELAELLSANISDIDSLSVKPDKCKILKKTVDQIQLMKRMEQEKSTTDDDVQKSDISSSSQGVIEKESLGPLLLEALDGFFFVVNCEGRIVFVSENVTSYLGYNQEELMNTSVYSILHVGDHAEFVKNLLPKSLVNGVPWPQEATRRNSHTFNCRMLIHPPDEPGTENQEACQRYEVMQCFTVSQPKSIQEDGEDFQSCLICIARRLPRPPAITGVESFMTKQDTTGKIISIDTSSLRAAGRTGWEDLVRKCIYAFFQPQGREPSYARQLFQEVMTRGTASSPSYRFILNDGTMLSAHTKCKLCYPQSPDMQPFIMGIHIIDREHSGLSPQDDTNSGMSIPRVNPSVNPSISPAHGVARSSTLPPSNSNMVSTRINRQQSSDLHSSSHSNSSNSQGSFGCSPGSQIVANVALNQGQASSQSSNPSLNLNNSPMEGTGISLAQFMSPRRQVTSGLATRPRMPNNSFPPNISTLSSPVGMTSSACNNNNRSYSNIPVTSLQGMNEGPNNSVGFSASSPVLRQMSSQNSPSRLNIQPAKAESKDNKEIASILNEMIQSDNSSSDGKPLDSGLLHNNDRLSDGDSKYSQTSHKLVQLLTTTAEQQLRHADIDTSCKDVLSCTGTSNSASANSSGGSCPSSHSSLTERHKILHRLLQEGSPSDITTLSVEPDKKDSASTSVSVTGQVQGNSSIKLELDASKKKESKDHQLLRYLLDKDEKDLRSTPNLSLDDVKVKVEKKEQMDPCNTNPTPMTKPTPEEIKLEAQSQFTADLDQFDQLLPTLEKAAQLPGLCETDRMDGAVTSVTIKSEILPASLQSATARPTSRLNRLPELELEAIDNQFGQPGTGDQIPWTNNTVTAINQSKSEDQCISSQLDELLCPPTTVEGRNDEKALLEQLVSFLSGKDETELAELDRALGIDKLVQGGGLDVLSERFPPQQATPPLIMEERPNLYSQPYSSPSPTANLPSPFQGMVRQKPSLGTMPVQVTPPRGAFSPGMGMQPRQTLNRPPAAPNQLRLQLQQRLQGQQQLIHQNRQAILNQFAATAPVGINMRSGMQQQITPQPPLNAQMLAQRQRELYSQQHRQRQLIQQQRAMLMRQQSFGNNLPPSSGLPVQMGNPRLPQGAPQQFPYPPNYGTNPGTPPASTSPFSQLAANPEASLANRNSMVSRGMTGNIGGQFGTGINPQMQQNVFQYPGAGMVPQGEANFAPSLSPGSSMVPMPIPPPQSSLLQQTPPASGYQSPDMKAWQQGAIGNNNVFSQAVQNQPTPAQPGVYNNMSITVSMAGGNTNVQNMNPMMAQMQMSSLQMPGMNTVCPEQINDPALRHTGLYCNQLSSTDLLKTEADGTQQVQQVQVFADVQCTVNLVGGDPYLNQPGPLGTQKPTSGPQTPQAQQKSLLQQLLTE
Experiment [2] in a line: VP16 transactivation inhibitors, counter-screen for SRC1 inhibitor project, cell-based, luminescence, high throughput (AID 588824; in the data active means inhibition above about 25%). The following applies: cell-based VP16 transactivation luciferase luminescence; at 3.6 µM; stronger effect = higher value.

Regarding `CN1OC[C@@H]2CN(C(=S)NCCc3ccccc3)[C@H](c3ccc(-n4ccnc4)cc3)C[C@@H]21`, the inhibition is -1.96% in experiment [1] and -0.23% in experiment [2].
On the same counts, the results for `Cc1cc(C)nc(/N=C(\N)Nc2ccc(CC(=O)OC(C)C)cc2)n1` are -11.9% and 16.6%.
As to `CCCC(C)NC(=O)C1c2ccccc2Oc2ccccc21` (centres undefined), the inhibition in experiment [1] is -0.82%; in experiment [2], -7.9%.
Regarding `CC(=O)c1c(C)n(-c2ccc(C)cc2)c2ccc(O)cc12`, the inhibition is 35% in experiment [1] and 19.8% in experiment [2].
`CC(C)(CNC(=O)c1ccc(-c2cccc(C(F)(F)F)c2)o1)N1CCOCC1`: the inhibition is -2.1% in experiment [1] and -0.96% in experiment [2].
Consider `CCN(CC)CCNC(=O)c1ccc(NC(=O)C2CCN(c3ncnc4sc(C)c(C)c34)CC2)cc1`, for which the values for the inhibition in experiment [1] and in experiment [2] were 24.3% and 17.3%, respectively.
On the same counts, the results for `Cc1cccc(N2CCN(C(=O)CSc3nc4ccccc4nc3N3CC(C)OC(C)C3)CC2)c1C` (centres undefined) are -26.1% and 12.3%.
`Cc1sc2ncnc(N3CCC(C(=O)N(C)CC(=O)Nc4ccccc4Br)CC3)c2c1C`: the inhibition in experiment [1] is 5.26%; in experiment [2], 13.3%.
`COc1ccc(S(=O)(=O)Nc2ccccc2C(=O)N2CCCC2)cc1OC`: the inhibition in experiment [1] is -5.26%; in experiment [2], -1.42%.
The matching figures for `O=C1C2C3C=CC(C3)C2C(=O)N1CN(Cc1ccccc1)CN1C(=O)C2C3C=CC(C3)C2C1=O` (centres undefined): -20.9% and -14.3%.
The matching figures for `Cn1c2ccccc2c(=O)c2ccc(C#CC3(O)CCCCC3)cc21`: -132% and -43.1%.
For the molecule `O=C(Cc1cccs1)N(CC1CCCO1)C1(C(=O)NC2CCCCC2)CCCCC1` (centres undefined), the values for the inhibition in experiment [1] and in experiment [2] were 7.13% and 14.9%, respectively.
Take `CC(=O)NC(c1cccs1)c1cc(F)c2cccnc2c1O` (centres undefined): the values for the inhibition in experiment [1] and in experiment [2] were 14.3% and 15.3%, respectively.
As to `CC1CCN(C(=O)c2scc3c2OCCO3)CC1`, the inhibition in experiment [1] was 18.3%; in experiment [2], 8.58%.
With `COc1ccccc1NC(=O)c1cc(S(=O)(=O)NC2CCCC2)ccc1F`, the inhibition in experiment [1] is 3.42%; in experiment [2] it was 5.69%.
`COc1ccc(-n2cnc(N)c2C(=O)c2cccc([N+](=O)[O-])c2)cc1`: the values for the inhibition in experiment [1] and in experiment [2] were 38.1% and 18.6%, respectively.
The matching figures for `Cc1c(C(=O)NCC2COc3ccccc3O2)oc2ccc(S(=O)(=O)N3CCOCC3)cc12` (centres undefined): -7.47% and 15.8%.
